Assay results published in the supplement of paper PMC12350171.
Counter-ions that a name gives are not always drawn.

Experiments:
Conditions in all cases: 20 µM
[1] = test system: Salmonella enterica typhimurium; test: growth AUC normalised to DMSO control (fraction of control); higher = less growth inhibition, active = hit call of the paper
In short: (§1)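 Pathogens passaged twice anaerobically were inoculated at a starting OD578 of 0.01 into pre-reduced mGAM plates with drug at 20 μM and 1% DMSO, sealed with breathable membranes. Haemophilus parainfluenzae medium was supplemented with hemin and NAD. OD578 was read hourly for 24 h, with three biological replicates. Growth-curve AUC was computed by the trapezoidal rule up to the exponential-to-stationary transition and normalised to DMSO controls on the same plate.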

[2] = test system: Shigella flexneri; test: as above
In short: as §1

[3] = test system: Vibrio cholerae; test: as above
In short: as §1

[4] = test system: Yersinia pseudotuberculosis; test: as above
In short: as §1

[5] = test system: P. vulgatus RND KO; test: growth AUC normalised to DMSO control (median) (fraction of control); higher = less growth inhibition, active = hit call of the paper
In short: (§2)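 Strains were passaged twice overnight without oxygen, then grown in mGAM in 96-well plates with each approved-drug library compound at 20 μM and 1% DMSO, starting at OD578 0.01. OD578 was read hourly for 24 h inside an anaerobic incubator. Curves were truncated at entry into stationary phase, and the trapezoidal-rule area under the curve was normalised to same-plate vehicle wells. The value is the median across three biological replicates.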

[6] = test system: P. vulgatus WT; test: as above
In short: as §2

[7] = test system: S. enterica typhimurium WT; test: as above
In short: as §2

[8] = test system: S. enterica typhimurium tolC KO; test: as above
In short: as §2

Measured: growth AUC normalised to DMSO control
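Throughout, for growth AUC normalised to DMSO control (median): active when median AUC fell below 0.1.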

CC(C)NCC(O)c1ccc(NS(C)(=O)=O)cc1 (stereo not drawn) [Sotalol hydrochloride]
inactive: [1] 1 | [2] 1.06 | [3] 1.04 | [4] 1.02 | [5] 1.02 | [6] 1.06 | [7] 1.01 | [8] 0.998

CNCCC=C1c2ccccc2C=Cc2ccccc21 [Norcyclobenzaprine]
inactive: [1] 0.983 | [2] 0.935 | [3] 0.888 | [4] 0.996 | [5] 0.943 | [6] 0.926 | [7] 0.994 | [8] 0.968

CCc1cccc2c3c([nH]c12)C(CC)(CC(=O)O)OCC3 (stereo not drawn) [Etodolac]
inactive: [1] 1.01 | [2] 1.06 | [3] 1.06 | [4] 1.02 | [5] 0.99 | [6] 1.01 | [7] 1.02 | [8] 1.02

CN1CCN(C2=Nc3cc(Cl)ccc3Nc3ccccc32)CC1 [Clozapine]
inactive: [1] 1.02 | [2] 1.05 | [3] 0.969 | [4] 1 | [5] 1.01 | [6] 1.02 | [7] 1 | [8] 0.977

C[C@]12CC[C@@H]3c4ccc(O)cc4CC[C@H]3[C@@H]1CC[C@@H]2O [Estradiol-17 beta]
inactive: [1] 1.02 | [2] 1.01 | [3] 0.992 | [4] 1.01 | [5] 0.941 | [6] 0.941 | [7] 1.02 | [8] 0.997

CCN(CC)CCOCCOC(=O)C1(c2ccccc2)CCCC1 [Carbetapentane citrate]
inactive: [1] 0.995 | [2] 1 | [3] 1 | [4] 1 | [5] 1.01 | [6] 1.01 | [7] 0.995 | [8] 0.992

CCOc1ccc(NC(C)=O)cc1 [Phenacetin]
inactive: [1] 0.992 | [2] 0.959 | [3] 0.984 | [4] 0.973 | [5] 1 | [6] 0.997 | [7] 1 | [8] 1

CC1CC(OC(=O)c2ccccc2O)CC(C)(C)C1 (stereo not drawn) [Homosalate]
inactive: [1] 1 | [2] 0.996 | [3] 1.02 | [4] 1.01 | [5] 0.995 | [6] 1.03 | [7] 1.01 | [8] 0.998

Cn1nnc2c(C(N)=O)ncn2c1=O [Temozolomide]
inactive: [1] 0.981 | [2] 0.963 | [3] 0.992 | [4] 0.996 | [5] 0.989 | [6] 0.988 | [7] 0.967 | [8] 1.01

CCCc1cc(=O)[nH]c(=S)[nH]1 [Propylthiouracil]
inactive: [1] 0.987 | [2] 0.991 | [3] 1 | [4] 0.993 | [5] 1.02 | [6] 1.05 | [7] 1.01 | [8] 0.996

CC(C)(CO)[C@@H](O)C(=O)NCCCO [(D)-Panthenol]
inactive: [1] 0.999 | [2] 1.02 | [3] 0.998 | [4] 0.99 | [5] 0.995 | [6] 0.979 | [7] 1 | [8] 1

CCCCCCCCNC(C)C(O)c1ccc(SC(C)C)cc1 (stereo not drawn) [Suloctidil]
inactive: [1] 1.02 | [2] 0.995 | [3] 1 | [4] 0.937 | [5] 0.992 | [6] 1.02 | [7] 1.02 | [8] 0.997

Cn1c(=O)c2c(ncn2CC2OCCO2)n(C)c1=O [Doxofylline]
inactive: [1] 1 | [2] 1.07 | [3] 1.01 | [4] 0.99 | [5] 1.02 | [6] 1.06 | [7] 0.999 | [8] 1

CC(C)NCC(O)COc1ccc(CCOCC2CC2)cc1 (stereo not drawn) [Betaxolol hydrochloride]
inactive: [1] 0.998 | [2] 0.988 | [3] 1 | [4] 1 | [5] 1.01 | [6] 1.01 | [7] 1.01 | [8] 1

CC1(C)O[C@@H]2C[C@H]3[C@@H]4C[C@H](F)C5=CC(=O)C=C[C@]5(C)[C@@]4(F)[C@@H](O)C[C@]3(C)[C@]2(C(=O)CO)O1 [Fluocinolone acetonide]
inactive: [1] 1 | [2] 1.01 | [3] 1.02 | [4] 1 | [5] 0.975 | [6] 0.967 | [7] 1 | [8] 0.993

Clc1ccc2c(c1)CCc1cccnc1C2=C1CCNCC1 [Desloratadine]
inactive: [1] 1.02 | [2] 0.975 | [3] 1 | [4] 0.998 | [5] 0.959 | [6] 0.961 | [7] 0.988 | [8] 0.996

N=C(NCCCCCCNC(=N)NC(=N)Nc1ccc(Cl)cc1)NC(=N)Nc1ccc(Cl)cc1 [Chlorhexidine]
inactive: [3] 0.954 | [7] 0.942 | [8] 0.816
active: [1] 0.355 | [2] 0.0156 | [4] 0.307 | [5] 0.00823 | [6] 0.0134

COc1ccc(OC)c(C(O)CNC(=O)CN)c1 (stereo not drawn) [Midodrine hydrochloride]
inactive: [1] 0.992 | [2] 0.99 | [3] 1.02 | [4] 1.02 | [5] 1.02 | [6] 1.02 | [7] 1.02 | [8] 1

CC(C)NC[C@@H](O)COc1ccc(CC(N)=O)cc1 [(R,+) Atenolol]
inactive: [1] 1.01 | [2] 1.06 | [3] 1.07 | [4] 1.02 | [5] 1.04 | [6] 1.01 | [7] 1.02 | [8] 0.986

CC(=O)c1ccc(S(=O)(=O)NC(=O)NC2CCCCC2)cc1 [Acetohexamide]
inactive: [1] 1 | [2] 0.998 | [3] 0.984 | [4] 0.989 | [5] 0.949 | [6] 1 | [7] 0.996 | [8] 0.994

CC(=O)OCC(=O)[C@@]1(O)CC[C@H]2[C@@H]3CCC4=CC(=O)CC[C@]4(C)[C@@]3(F)[C@@H](O)C[C@@]21C [Fludrocortisone acetate]
inactive: [1] 0.995 | [2] 0.988 | [3] 1 | [4] 1 | [5] 1.02 | [6] 1.04 | [7] 1.02 | [8] 0.981

Cn1c(=O)c2c(ncn2CCO)n(C)c1=O [Etofylline]
inactive: [1] 0.998 | [2] 0.993 | [3] 1.01 | [4] 1.01 | [5] 0.998 | [6] 1.02 | [7] 0.999 | [8] 0.993

O=C(Cn1ccnc1[N+](=O)[O-])NCCO [Etanidazole]
inactive: [1] 1.01 | [2] 1.03 | [3] 1.03 | [4] 1.02 | [5] 0.991 | [6] 1.01 | [7] 0.99 | [8] 1.02

C[C@@H]1C[C@H]2[C@@H]3C[C@H](F)C4=CC(=O)C=C[C@]4(C)[C@@]3(Cl)[C@@H](O)C[C@]2(C)[C@H]1C(=O)COC(=O)C(C)(C)C [Clocortolone pivalate]
active: [5] 0.0165 | [6] 0.0896
inactive: [1] 1.03 | [2] 1.06 | [3] 1.12 | [4] 1.05 | [7] 1.01 | [8] 1.04

CCN(CC)C(=O)N1CCN(C)CC1 [Diethylcarbamazine citrate]
inactive: [1] 0.959 | [2] 0.973 | [3] 0.983 | [4] 0.998 | [5] 0.995 | [6] 0.978 | [7] 0.999 | [8] 0.995

CCCOc1ccccc1-c1nc2[nH]nnc2c(=O)[nH]1 [Zaprinast]
inactive: [1] 0.998 | [2] 0.977 | [3] 0.985 | [4] 0.989 | [5] 1 | [6] 1.02 | [7] 1 | [8] 1

CCCN[C@H]1CCc2nc(N)sc2C1 [Pramipexole dihydrochloride]
inactive: [1] 0.989 | [2] 0.972 | [3] 0.989 | [4] 0.994 | [5] 0.988 | [6] 0.997 | [7] 0.992 | [8] 0.999

COc1c(N2CCNC(C)C2)c(F)cc2c(=O)c(C(=O)O)cn(C3CC3)c12 (stereo not drawn) [Gatifloxacin]
active: [1] 0.0102 | [2] 0.0167 | [3] 0.0355 | [4] 0.0287 | [5] 0.0163 | [6] 0.0109 | [7] 0.0104 | [8] 0.0044

NC(=O)N1c2ccccc2C=Cc2ccccc21 [Carbamazepine]
inactive: [1] 0.997 | [2] 0.996 | [3] 0.999 | [4] 1 | [5] 1 | [6] 1.04 | [7] 0.998 | [8] 0.999

CN1CCN2c3ncccc3Cc3ccccc3C2C1 (stereo not drawn) [Mirtazapine]
inactive: [1] 0.995 | [2] 1.01 | [3] 1.01 | [4] 1 | [5] 1.03 | [6] 1.02 | [7] 1 | [8] 0.997

CC(=O)[C@H]1CC[C@H]2[C@@H]3C=CC4=CC(=O)CC[C@@]4(C)[C@@H]3CC[C@]12C [Dydrogesterone]
inactive: [1] 1 | [2] 0.986 | [3] 0.99 | [4] 1.01 | [5] 1.02 | [6] 1.04 | [7] 1.01 | [8] 0.909
